Experimental data taken from PubChem BioAssay AID1159580 (chemical genetic matrix, 2015).
About 2,000 (36%) of roughly 5,500 compounds were called active. Not shown: some 18% with an inconclusive outcome. No stated cut-off is given here; in the data, active means normalized growth mostly below about 0.91 (no sharp cut-off); inconclusive means no clear call, values can overlap the other calls; inactive means mostly above about 0.92. Some of the results follow.

Experiment: chemical genetic growth profiling, strain panel (AID 1159580);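 further: tested at 20 µM; growth read once vehicle control cultures reached saturation at 30 °C; 1 = growth at the plate median or of vehicle wells; lower values mean less growth of the strain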
Conditions: S. cerevisiae deletion strains, growth OD

Measured: normalized growth

CN1CCc2cc3c(cc2[C@H]1C1OC(=O)c2c1ccc1c2OCO1)OCO3 (stereo not given in full)
inactive: locus YAL021C, strain ccr4, active compounds read low 1.01 | locus YAL026C, strain drs2, active compounds read low 0.989 | locus YAL030W, strain snc1, active compounds read low 0.982 | locus YBL061C, strain skt5, active compounds read low 0.982 | locus YBR009C, strain hhf1, active compounds read low 0.989 | locus YBR023C, strain chs3, active compounds read low 0.972 | locus YBR171W, strain sec66, active compounds read low 0.997 | locus YBR231C, strain swc5, active compounds read low 0.993 | locus YBR279W, strain paf1, active compounds read low 0.993 | locus YCL011C, strain gbp2, active compounds read low 0.985 | locus YCL016C, strain dcc1, active compounds read low 0.981 | locus YCL061C, strain MRC1, active compounds read low 0.993 | locus YCL069W, strain vba3, active compounds read low 0.986 | locus YCR088W, strain abp1, active compounds read low 0.98 | locus YDL005C, strain med2, active compounds read low 0.988 | locus YDL040C, strain nat1, active compounds read low 0.99 | locus YDR001C, strain nth1, active compounds read low 0.986 | locus YDR069C, strain doa4, active compounds read low 0.974 | locus YDR137W, strain rgp1, active compounds read low 0.971 | locus YDR159W, strain sac3, active compounds read low 0.976 | locus YDR195W, strain ref2 0.957 | locus YDR297W, strain sur2, active compounds read low 0.987 | locus YDR334W, strain swr1, active compounds read low 0.981 | locus YDR335W, strain msn5, active compounds read low 0.996 | locus YDR392W, strain spt3, active compounds read low 0.905 | locus YEL003W, strain gim4, active compounds read low 0.991 | locus YEL037C, strain rad23, active compounds read low 0.971 | locus YEL061C, strain CIN8 (second series), active compounds read low 0.973 | locus YER015W, strain faa2, active compounds read low 0.982 | locus YER016W, strain bim1, active compounds read low 0.989 | locus YER111C, strain swi4, active compounds read low 0.991 | locus YER155C, strain BEM2 (second series), active compounds read low 0.968 | locus YFR010W, strain ubp6, active compounds read low 0.977 | locus YGL167C, strain pmr1, active compounds read low 0.98 | locus YGL173C, strain kem1, active compounds read low 0.988 | locus YGL227W, strain vid30, active compounds read low 0.976 | locus YGL240W, strain doc1, active compounds read low 0.983 | locus YGL253W, strain hxk2, active compounds read low 0.987 | locus YHR013C, strain ard1, active compounds read low 0.959 | locus YHR027C, strain rpn1, active compounds read low 0.993 | locus YHR030C, strain SLT2, active compounds read low 0.985 | locus YHR079C, strain IRE1, active compounds read low 0.989 | locus YHR142W, strain chs7, active compounds read low 1.01 | locus YJL092W, strain hpr5, active compounds read low 0.991 | locus YJL095W, strain BCK1 (second series), active compounds read low 0.988 | locus YJL095W, strain BCK1, active compounds read low 0.987 | locus YJL115W, strain asf1, active compounds read low 0.983 | locus YJL129C, strain trk1, active compounds read low 0.975 | locus YJL154C, strain vps35, active compounds read low 0.985 | locus YJL164C, strain tpk1, active compounds read low 1.01 | locus YJL166W, strain qcr8, active compounds read low 0.999 | locus YJL187C, strain SWE1, active compounds read low 0.986 | locus YJR066W, strain TOR1, active compounds read low 0.93 | locus YKL160W, strain elf1, active compounds read low 1.01 | locus YKR026C, strain gcn3, active compounds read low 0.979 | locus YKR091W, strain srl3, active compounds read low 0.99 | locus YLL001W, strain dnm1, active compounds read low 0.987 | locus YLL026W, active compounds read low 0.983 | locus YLL041C, strain sdh2, active compounds read low 0.994 | locus YLR027C, strain aat2, active compounds read low 0.976 | locus YLR113W, strain HOG1, active compounds read low 0.987 | locus YLR221C, strain rsa3, active compounds read low 0.989 | locus YLR258W, strain gsy2, active compounds read low 0.988 | locus YLR262C, strain YPT6 (second series), active compounds read low 0.97 | locus YLR320W, strain mms22, active compounds read low 0.993 | locus YLR342W, strain FKS1, active compounds read low 0.983 | locus YLR357W, strain rsc2, active compounds read low 0.997 | locus YLR370C, strain arc18, active compounds read low 0.983 | locus YLR384C, strain iki3, active compounds read low 0.976 | locus YML120C, strain ndi1, active compounds read low 0.981 | locus YMR058W, strain fet3, active compounds read low 0.969 | locus YMR125W, strain sto1, active compounds read low 0.973 | locus YMR129W, active compounds read low 0.995 | locus YMR205C, strain PFK2, active compounds read low 0.98 | locus YMR231W, strain pep5, active compounds read low 0.987 | locus YNL071W, strain lat1, active compounds read low 0.989 | locus YNL183C, strain NPR1, active compounds read low 0.94 | locus YNL209W, strain ssb2, active compounds read low 0.985 | locus YNL248C, strain rpa49, active compounds read low 0.993 | locus YNL322C, strain KRE1 (second series), active compounds read low 0.987 | locus YNR049C, strain mso1, active compounds read low 0.99 | locus YOR001W, strain rrp6, active compounds read low 1.01 | locus YOR070C, strain gyp1, active compounds read low 0.973 | locus YOR080W, strain dia2, active compounds read low 0.994 | locus YOR083W, strain WHI5, active compounds read low 1.01 | locus YOR106W, strain vam3, active compounds read low 0.99 | locus YOR231W, strain MKK1, active compounds read low 0.977 | locus YOR265W, strain rbl2, active compounds read low 0.99 | locus YOR270C, strain vph1, active compounds read low 0.947 | locus YOR290C, strain snf2, active compounds read low 0.974 | locus YPL051W, strain arl3, active compounds read low 1 | locus YPL078C, strain atp4, active compounds read low 1.01 | locus YPL106C, strain sse1, active compounds read low 0.967 | locus YPL240C, strain hsp82, active compounds read low 0.996 | locus YPL256C, strain CLN2, active compounds read low 0.968
